TDP1 cell noCPT: qHTS for Inhibitors of human tyrosyl-DNA phosphodiesterase 1 (TDP1): qHTS in cells in absence of CPT; DT40 Tdp1-/- hTDP1 cells, no CPT, ATP luminescence, 48 h; Potency, µM (series often up to 46.2 µM), for inactives: at the highest dose activity change, negative = growth inhibition, actives largely listed as inhibitors; 420,000 compounds, 15% hits; AID 686978, 2013; also: potency is read from the fitted curve at half-maximal effect; nearly all actives have a fitted effect of over 55% in size
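Growth kinetics read by CellTiter-Glo luminescence after ≥48 hr at 37 °C. Cells: DT40 Tdp1-/- stably carrying human TDP1, 400 per well, compound exposure in the absence of CPT (DMSO vehicle).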
HT1080 IDH1KD tx: qHTS for induction of synthetic lethality in tumor cells producing 2HG: qHTS for the HT-1080-IDH1KD cell line; HT-1080 IDH1 knockdown viability, ATP luminescence, 48 h; Potency, µM (doses to about 46.1 µM), for inactives: top-dose activity, negative = toxicity, usual class: cytotoxic; 360,000 compounds, 2% hits; AID 686971, 2013;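 also: potency is read from the fitted curve at half-maximal effect; 0% = DMSO wells and -100% = cell-free medium wells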
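Cytotoxicity counter-line: IDH1KD HT-1080, 48 h, CellTiter-Glo. Curves classed by r2, magnitude and activity.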
IL1B secr inh: qHTS for Inhibitors of Inflammasome Signaling: IL-1-beta AlphaLISA Primary Screen; THP-1 LPS/ATP IL-1B secretion, AlphaLISA, 16 h; active compounds read low; activity change, % at 57.5 µM; 360,000 compounds, 4.7% hits; AID 743279, 2014; in the data active = activity change below about -50%; inconclusive = mostly about -30% to -49%
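Secreted IL-1B measured by AlphaLISA bead assay after 16 h compound exposure of THP-1 cells; compounds (final up to 57.5 uM) added 1 h before LPS (250 ng/mL) and ATP (1.25 mM) stimulation; lower signal means less secretion.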
HT1080-NT tox: qHTS for induction of synthetic lethality in tumor cells producing 2HG: qHTS for the HT-1080-NT fibrosarcoma cell line | HT-1080-NT fibrosarcoma viability, CellTiter-Glo ATP luminescence, 48 h | Potency, µM (series often up to 46.1 µM), inactives show top-dose activity, negative = less viability, most hits filed as cytotoxic | 360,000 compounds, 1.6% hits;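 also: NT is the 2HG producing partner of a matched IDH1 knockdown line; potency is read from the fitted curve at half-maximal effect; 0% = DMSO-treated cells and -100% = media-only wells without cells; nearly all actives have a fitted effect of over 55% in size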
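HT-1080-NT; 750 cells/well; 5% FBS RPMI; 48 h compound, 37 degrees C; CellTiter-Glo luminescence; curve fitting and curve-class assignment.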
DT40 TDP1 CPT: qHTS for Inhibitors of human tyrosyl-DNA phosphodiesterase 1 (TDP1): qHTS in cells in presence of CPT | chicken DT40 Tdp1-/-;hTDP1 cells + 20 nM CPT, ATP luminescence, 48 h | Potency, µM (titrated, usually from 46.2 µM), without a hit: at the highest dose activity change, negative = growth inhibition, most hits filed as inhibitors | 420,000 compounds, 12% hits; also: potency is read from the fitted curve at half-maximal effect; nearly all actives have a fitted effect of over 55% in size
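Cell growth measured by CellTiter-Glo luminescence after a minimum 48 h, 37 C compound exposure with 20 nM CPT in Tdp1-knockout DT40 cells stably expressing hTDP1, seeded 400/well; qHTS titration format.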
* hit, by the source's call; ? = inconclusive; · = not tested or not shown; [ ] = remark or other dose. The list is not random: actives were taken first. Their share in the collection is about 19%. Unless noted, calls follow the shape of the dose curve; as a rule, active = well fitted curve in the direction sought with a large enough effect; inconclusive = small, poorly fitted or top-dose-only effect, or another doubt; inactive = no such curve, though single readings can be large; an effect the other way counts as inactive or inconclusive. Unless noted, % is scaled to controls: 0 for no effect and ±100 for the full control effect.

SMILES	TDP1 cell noCPT	HT1080 IDH1KD tx	IL1B secr inh	HT1080-NT tox	DT40 TDP1 CPT
COc1cc(OC)c(C2=NOC(C(=O)NCc3cccs3)C2)cc1Cl (stereo not drawn)	2.3µM*	4.6µM*	13	4.1µM*	2.3µM*
Oc1ccc(CN2CCCCC2)c2cccnc12	5.2µM*	1.4µM*	101	3.2µM*	5.2µM*
Cc1cc2c(c(=O)o1)C(C(C)C)C(C#N)=C(N)O2 (stereo not drawn)	-14%	20%	7	14%	-7%
O=C(NCC(c1ccco1)N1CCc2ccccc2C1)c1ccc(Cl)c([N+](=O)[O-])c1 (stereo not drawn)	?	1%	-83*	-2%	?
c1ccc(-c2ccc(N3CCCC4(CCNCC4)C3)cc2)cc1	2.6µM*	·	·	·	5.8µM*
CCN(CCCNC(=O)CN1N=C(c2ccc(C)cc2)CCC1=O)c1ccccc1	23µM*	·	·	·	?
CNc1nc(SCc2ccccc2Cl)nc2c1CCCC2	?	33µM*	-18	?	?
Cc1cc(C(=O)N2CCN(c3ccc([N+](=O)[O-])cc3)CC2)c(C)o1	?	-5%	-20	17%	?
COc1cc(/C=C/C(=O)c2ccc(C)c([N+](=O)[O-])c2)cc(OC)c1O	15µM*	?	?	?	16µM*
O=C(Nc1ccc(Cl)cc1)Nc1nc(-c2ccccc2)cs1	-19%	7%	-28	15%	?
COc1cc(NC(=O)c2cc(Br)cc(C)c2OC)ccc1NC(=O)C(C)C	23µM*	-25%	-18	-1%	?
COC(=O)c1ccccc1NC(=O)c1ccc(-c2nc(CSc3ccc(C)cc3)c(C)o2)cc1	0%	·	·	·	-9%
CCC(=O)/C=C1/Sc2ccccc2N1CC	?	0%	-2	-2%	?
CCOc1ccc(NC(=O)CCN2CCCCC2)cc1	10%	-1%	7	5%	8%
COc1ccc(N2CCC(CNC(=S)Nc3ccc(C)cc3C)C2)cc1 (stereo not drawn)	18µM*	-2%	?	-17%	?
CCNC(=O)CC1C(=O)N(c2cccc(OC)c2)C(=O)N1Cc1ccc(OC)c(OC)c1 (stereo not drawn)	-15%	·	·	·	10%
O=C(NCC(O)c1nc2ccccc2[nH]1)c1cc2ccccc2[nH]1 (stereo not drawn)	-18%	5%	-7	4%	-20%
O=[N+]([O-])c1ccc(N=Nc2ncc[nH]2)cc1	0.73µM*	6.5µM*	-110*	18µM*	0.92µM*
O=C(N/N=C/c1ccc(Cl)c([N+](=O)[O-])c1)C1CC1	-2%	1%	-50*	11%	-24%
COCCCOc1cc(C[C@@H](C[C@H](N)[C@@H](O)C[C@H](C(=O)NCC(C)(C)C(N)=O)C(C)C)C(C)C)ccc1OC	-5%	·	·	·	11%
COc1ccc(COC(=O)Nc2cc3c(C(F)(F)F)nn(C)c3s2)cc1	-2%	?	-1	14%	-4%
CCOc1cc(/C=N/NC(=O)COc2ccc(Cl)cc2)ccc1OS(=O)(=O)c1ccccc1	23µM*	?	17	-23%	?
COc1ccc(NC(=O)c2cc(-c3ccccn3)nc3ccccc23)cc1S(=O)(=O)N(C)C	9.2µM*	-13%	8	-17%	?
O=C(O)CNc1ccc(S(=O)(=O)C(F)(F)F)cc1[N+](=O)[O-]	-2%	0%	44	3%	-3%
Cc1nc(N(C)Cc2ccccc2)c2nnn(Cc3ccccc3)c2n1	18µM*	-1%	-24	-7%	23µM*
SMILES	TDP1 cell noCPT	HT1080 IDH1KD tx	IL1B secr inh	HT1080-NT tox	DT40 TDP1 CPT
Cc1ccc(C(=O)NCC(c2ccco2)N2CCc3ccccc3C2)cc1 (stereo not drawn)	?	0%	-11	4%	?
CCC1CN(CCNC(=O)c2ccc3c(c2)OCO3)Cc2cc(OC)ccc2O1 (stereo not drawn)	?	·	·	·	-5%[9.04 µM]
Oc1ccc2ccccc2c1C=NC1CCCCC1	-28%	-28%	26	-15%	?
CC(CN1CCCCC1)OC(=O)c1ccc(Cl)cc1 (stereo not drawn)	-10%	5%	8	8%	-8%
O=C(CSc1nc2ccccc2n1CCc1ccccc1)c1ccc(O)c(O)c1	16µM*	-21%	21	-21%	12µM*
C[C@@H]1CN([C@H](C)CO)C(=O)CCCn2cc(nn2)CO[C@H]1CN(C)S(=O)(=O)c1ccc(-c2ccccc2)cc1	?	-5%	-1	-5%	-14%
CC1(C)CC(=O)C=C(NC2CCCC(O)C2)C1 (stereo not drawn)	-2%	6%	30	11%	-3%
CCOc1ccc(C(=O)N(Cc2cc(OC)c(OC)c(OC)c2)c2ccccn2)cc1	21µM*	·	·	·	15µM*
CCOC(=O)C1=CC[C@@H](c2ccccc2)N(S(=O)(=O)c2ccc(C)cc2)[C@H]1C#N	?	?	-25	16µM*	?
N#C/C(=C\c1ccc(OCc2ccc(C(=O)O)cc2)cc1)C(=O)NCc1ccccc1	?	-15%	-25	-16%	-13%
Cc1ccc(S(=O)(=O)Nc2cccc(C(=O)NC3CCN(Cc4ccccc4)CC3)c2)cc1F	16µM*	-5%	-66*	2%	?
COc1ccc2nc(SC(C(=O)c3ccccc3)c3ccccc3)nc(C)c2c1 (stereo not drawn)	?	11%	9	1%	23µM*
Cc1cc(OCCCCNC(C)C)cc(C(C)C)c1	?	-18%	-10	-4%	?
COc1ccc(C2c3[nH]c4ccccc4c3C[C@H]3C(=O)N(C4CCN(Cc5ccccc5)CC4)CC(=O)N23)cc1OC (stereo partly drawn)	?	-27%	-24	?	21µM*
COc1ccccc1N1CCN(C(=O)c2nc(-c3ccc(C)cc3)n3c2CCCCC3)CC1	?	·	·	·	-29%
O=C(CSc1nc2nccnc2c(=O)n1CCc1c[nH]c2ccccc12)Nc1ccccc1	15µM*	·	·	·	21µM*
Cc1noc(C)c1C(=O)OCC(=O)Nc1ccccc1Oc1ccccc1	-18%	-2%	2	1%	?
CCCCc1c(-c2ccccc2OC)ncn1C1CCCC1	10µM*	?	-18	?	18µM*
